# Source: PubChem BioAssay (NCATS)
# Records with an inconclusive call do not appear. Active and inactive are the calls of the source. Calls follow the shape of the dose curve; as a rule, active = well fitted inhibition curve with a large enough effect; inconclusive = small, poorly fitted or top-dose-only effect; inactive = flat fitted curve, though single readings scatter.
# Test: P-glycoprotein substrates identified in KB-8-5-11 adenocarcinoma cell line, qHTS therapeutic library screen (AID 1346987); also: nearly all actives have a fitted effect of over 65% in size
# Conditions: KB-8-5-11 (P-gp overexpressing) viability, CellTiter-Glo, 72 h; series mostly up to 44.5 µM; activity change, negative = cytotoxicity: at the top concentration
# Summary of the method: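 Human cervical adenocarcinoma KB-8-5-11 cells, selected in colchicine to over-express P-gp and assayed without it, were exposed for 72 h to titrated compounds. An ATP-based luminescent viability signal gave AC50.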
# % is scaled to controls: 0 for no effect and ±100 for the full control effect; potency is read from the fitted curve at half-maximal effect.
SMILES,"activity change, negative = cytotoxicity",outcome,Potency
CC(C)[C@H]1CCC(CO)=C[C@@H]1/C=C(\CO)C(=O)O,8.69% (inactive),–,–
CC(C)C(=O)c1cn(CC(=O)COc2ccc(Oc3ccccc3)cc2)c2ccc(C(=O)O)cc12,–,inactive,–
C=C1C2(CCC(=O)OC2(C)C)CC(OC(=O)/C(C)=C/C)C2(C)C13OC14C(=O)OC(C)(C(=O)C12C(=O)OC4C)C3OC(C)=O (stereo not given),–,inactive [at 17.3 µM],–
CCC[C@@H]1C[C@@H](C(=O)N[C@H](C(C)Cl)[C@H]2O[C@H](SC)[C@H](O)[C@@H](O)[C@H]2O)N(C)C1 (stereo not given in full),0.539% (inactive),–,–
O=C(O)c1n[nH]c2c1C[C@H]1C[C@@H]21,–,inactive,–
COC1(CC(C)C)NC(=O)C(O)(Cc2ccccc2)NC1=O (stereo not given),–,inactive,–
C=CC1C(O[C@@H]2O[C@H](CO)[C@@H](O)[C@H](O)[C@H]2O)OC=C(C(=O)OC)C1Cc1nccc2c1[nH]c1ccccc12 (stereo not given in full),–,inactive [at 17.3 µM],–
CC1=CC(=O)C[C@H]2[C@@H]1CC[C@@H](C)[C@]21CO[C@H](c2ccoc2)C1=O,-5.74% (inactive),–,–
O=C(c1ccccn1)c1cnn2c(-c3ccncc3)ccnc12,–,inactive,–
COC(=O)C1=CO[C@@H](O[C@@H]2O[C@H](CO[C@@H]3O[C@H](COC(=O)/C=C/c4ccc(O)cc4)[C@@H](O)[C@H](O)[C@H]3O)[C@@H](O)[C@H](O)[C@H]2O)[C@@H]2C(CO)=CC[C@H]12,–,inactive [at 17.3 µM],–
C=C1CC[C@@H]2[C@](C)(CO[C@@H]3O[C@H](CO)[C@@H](O)[C@H](O)[C@H]3O)CCC[C@@]2(C)[C@@H]1CCC1=CCOC1=O,–,inactive [at 17.3 µM],–
CC1=C(C)C(=O)OC(C(C)(O)C2CCC3C4CC=C5CC(OC6OC(COC7OC(CO)C(O)C(O)C7O)C(O)C(O)C6O)CC(O)C5(C)C4CCC32C)C1 (stereo not given),–,inactive [at 17.3 µM],–
Cc1[nH]cnc1C1CCN(c2nc3cccc4c3n2CCC4=O)CC1,–,inactive,–
Cc1cc(Nc2ncc(Cl)c(Nc3ccccc3S(=O)(=O)C(C)C)n2)c(OC(C)C)cc1C1CCNCC1,–,–,6.51 µM (active)
CC(C)CC(=O)OC[C@H]1O[C@@](COC(=O)CC(C)C)(O[C@H]2O[C@H](CO)[C@@H](O)[C@H](O)[C@H]2O)[C@@H](OC(=O)CC(C)C)[C@@H]1OC(=O)CC(C)C,–,inactive [at 17.3 µM],–
COC1CCCC/C(C)=C/C2C=C(C)C(C)C3C(CC(C)C)NC(=O)C23C(=O)C1 (stereo not given),0.0759% [at 17.3 µM] (inactive),–,–
COc1cc(/C=C/C(=O)OC(C)(C)C(OC2OC(CO)C(O)C(O)C2O)C(=O)OCc2ccc(OC3OC(CO)C(O)C(O)C3O)cc2)ccc1O (stereo not given),–,inactive [at 17.3 µM],–
N[C@@H](CC(=O)N1CCn2c(nnc2C(F)(F)F)C1)Cc1[nH]nc2c(F)c(F)ccc12,0.719% (inactive),–,–
COC1=CC(=O)O[C@@H](CCc2ccccc2)[C@@H]1O,4.29% (inactive),–,–
COC(=O)c1cc(CN2CCN(C(=N)N)CC2)cc(C(=O)N2CCN(C(=O)c3ccc(C(=N)N)cc3)CC2)c1,–,inactive,–

SMILES,"activity change, negative = cytotoxicity",outcome,Potency
CN1C(=O)N[C@@H](Cc2c[nH]c3c(Cl)cccc23)C1=O,–,inactive,–
Cc1ccc(C(=O)Nc2ccc(Oc3cc4cnn(C)c4cc3-c3cn[nH]c3)c(F)c2)c(=O)n1-c1ccc(F)cc1,–,–,4.61 µM (active)
C=C1C[C@]23C[C@H]1CC[C@H]2[C@]1(C)CCC[C@@]2(CO)C(=O)O[C@H]([C@H]21)[C@@H]3O,9.16% (inactive),–,–
C=C(C(=O)O)C1CCC(C)C2CCC(=O)OC2(C)C1 (stereo not given),0.192% (inactive),–,–
OCC1OC(Oc2cc(O)c3c(c2)OC(c2ccc(O)cc2)C(O)C3)C(O)C1O (stereo not given),–,inactive [at 17.3 µM],–
CC(C)c1cc2c(c(O)c1O[C@@H]1O[C@H](CO)[C@@H](O)[C@H](O)[C@H]1O)CC1(O)CCC(O)C(C)(C)C1CC2 (stereo not given in full),8.06% [at 17.3 µM] (inactive),–,–
CC1CCC2C(C)(C)C(O)CCC2(C)C12Cc1c(O)cc3c(c1O2)CN(C(CCC(N)=O)C(=O)O)C3=O (stereo not given),–,inactive [at 17.3 µM],–
C=C1CC[C@@H]2[C@](C)(CC[C@H](O)[C@@]2(C)CCC=C(C)C)[C@@H]1Cc1c[nH]c2ccccc12,-21% [at 17.3 µM] (inactive),–,–
C=C1CCC2[C@@](C)(C=O)CCC[C@]2(C)[C@H]1CC/C(C)=C/CO (stereo not given in full),0.557% (inactive),–,–
CC1(C)CC[C@]2(C(=O)O)CC[C@]3(C)C(=CCC4[C@@]5(C)C[C@@H](O)[C@H](O)C(C)(C)C5CC[C@]43C)[C@@H]2[C@@H]1O (stereo not given in full),-3.96% [at 17.3 µM] (inactive),–,–
C=C1CCC2C(C)(C(=O)O)CC(O)CC2(C)C1CC/C(C)=C/C(=O)O (stereo not given),6.48% (inactive),–,–
CC(C)N(C[C@H]1O[C@@H](n2cnc3c(N)ncnc32)[C@H](O)[C@@H]1O)C1CC(CCc2nc3ccc(C(C)(C)C)cc3[nH]2)C1 (stereo not given in full),5.83% (inactive),–,–
C=C1CC2C3(C)C(OC(C)=O)CC(=O)OC(C)(C)C3C(O)C(OC(C)=O)C2(C)C2C(=O)OC(C)C(=O)C12C (stereo not given),4.84% [at 17.3 µM] (inactive),–,–
CCOC(=O)c1c(C)nn(-c2cccc([N+](=O)[O-])c2)c1C,6.8% (inactive),–,–
C=CC1(C)CC2=CCC3C(C)(C(=O)O)CCCC3(C)C2CC1OC(C)=O (stereo not given),–,inactive,–
CCCC1=CC2=C(CO1)C(=O)C(C)(OC(=O)c1c(C)cc(OC)cc1O)C(O)C2 (stereo not given),-1.99% [at 17.3 µM] (inactive),–,–
C[C@@H]1CC[C@]2(C(=O)O[C@@H]3O[C@H](CO)[C@@H](O)[C@H](O)[C@H]3O)CC[C@]3(C)C(=CCC4[C@@]5(C)C[C@@H](O)[C@H](O)C(C)(C)C5CC[C@]43C)C2[C@]1(C)O (stereo not given in full),1.39% [at 17.3 µM] (inactive),–,–
Cn1ccnc1CCOC(c1cc2nccc(C(=O)O)c2[nH]1)c1ccccc1Cl (stereo not given),–,inactive,–
CC(C)(O)C1CCC2(C)C3C(O)C4C(C13)C42CO (stereo not given),–,inactive,–
C[C@H]1[C@H](C)CC[C@]2(C(=O)O[C@@H]3O[C@H](CO)[C@@H](O)[C@H](O)[C@H]3O)CC[C@]3(C(=O)O)C(=CCC4[C@@]5(C)CC[C@H](O[C@@H]6O[C@H](CO)[C@@H](O)[C@H](O)[C@H]6O)C(C)(C)C5CC[C@]43C)[C@H]12 (stereo not given in full),–,inactive [at 9.29 µM],–
